SMN2 splice up = increases expression of the SMN2 splice variant | HEK293 SMN2-luciferase splicing reporter, luminescence, 30-36 h | Potency, µM (top dose mostly 46.1 µM), for the others: at the highest dose activity change, positive = activation, hits mostly activators | actives 2.8% (n = 210,000); note: % of control where 0% means no effect; nearly all actives have a fitted effect of over 55% in size
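HEK293 cells carry an SMN2 minigene-luciferase reporter in which exon 7 inclusion puts luciferase in frame. Cells were seeded at 2000 cells/well, attached for 10-12 hours, then exposed to compounds for 30-36 hours at 37C before ONE-Glo luminescence.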
Rab9 promoter act = Rab9 promoter activation. Potency, µM (titrated, usually from 9.22 µM), for the others: top-dose activation, negative = inhibition, usual class: activators. actives 2.8% (n = 320,000). Huh7 Rab9 promoter-luciferase reporter, luminescence, 24 h; note: % of control where 0% means no effect; nearly all actives have a fitted effect of over 60% in size
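Luciferase signal after 10 min detection reagent at ambient indicates Rab9 promoter upregulation; stably transfected Huh7 cells were treated 24 h with compound in DMSO at 37 °C, 5% CO2.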
FLuc counter = firefly luciferase modulation, counter-screen for miR-21 project; purified FLuc, Km substrates, luminescence inhibition; Potency, µM (series often up to 57.5 µM), without a hit: at the top dose activity change, negative = inhibition, usual class: inhibitors; actives 6.9% (n = 360,000);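 note: plate controls were vehicle for no effect and reference inhibitor for full effect; nearly all actives have a fitted effect of over 55% in size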
Target sequence (P08659 whole entry, looked up): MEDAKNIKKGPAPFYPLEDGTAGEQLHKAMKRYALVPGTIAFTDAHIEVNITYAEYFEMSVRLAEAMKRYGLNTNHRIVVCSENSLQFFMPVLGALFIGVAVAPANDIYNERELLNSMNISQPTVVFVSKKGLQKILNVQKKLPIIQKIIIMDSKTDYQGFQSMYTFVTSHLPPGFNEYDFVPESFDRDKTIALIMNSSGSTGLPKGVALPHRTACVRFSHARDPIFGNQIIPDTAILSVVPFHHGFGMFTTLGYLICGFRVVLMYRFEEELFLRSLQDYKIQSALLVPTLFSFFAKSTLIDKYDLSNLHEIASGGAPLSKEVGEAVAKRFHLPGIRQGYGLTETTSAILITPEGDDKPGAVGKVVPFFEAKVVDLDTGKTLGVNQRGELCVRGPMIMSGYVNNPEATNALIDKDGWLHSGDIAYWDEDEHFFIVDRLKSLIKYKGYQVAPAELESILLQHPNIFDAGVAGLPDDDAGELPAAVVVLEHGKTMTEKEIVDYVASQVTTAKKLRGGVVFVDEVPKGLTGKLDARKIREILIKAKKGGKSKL
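Biochemical qHTS of compounds, final roughly 60 µM downward over six points, against 10 nM purified firefly luciferase using Km concentrations of substrates (10 uM D-luciferin, 10 uM ATP) in Tris acetate pH 7.5 buffer; luminescence output.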
ELG1 genotox = inducers of genotoxicity in HEK293T ELG1-luciferase cells; HEK293T ELG1-luciferase reporter, luminescence, 16 h; Potency, µM (doses to about 46 µM), without a hit: at the highest dose activity change, positive = activation, actives largely listed as activators; actives 1.3% (n = 330,000); note: % of control where 0% means no effect; nearly all actives have a fitted effect of over 60% in size
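Cells (2,000/well) expressing the ELG1-luciferase fusion are dosed by pin tool and kept 16 hr at 37 °C, 5% CO2. Signal comes from ONE-Glo luciferase reagent after 30 min at room temperature.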
ELG1 repair inh = inhibitors of ELG1-dependent DNA repair in HEK293T cells; HEK293T ELG1-luciferase reporter, luminescence, 16 h; DNA damage induced by 5-fluorouridine; actives 2.3% (n = 330,000); AID 504467; Potency, µM (highest dose often 46.1 µM), for the others: at the highest dose activity change, negative = inhibition, usual class: inhibitors; note: % is set by controls: 0 for no effect and ±100 for the full control effect; nearly all actives have a fitted effect of over 55% in size
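Reporter activity after DNA damage by 5-fluorouridine is monitored. Compound-treated cells incubate 16 hr at 37 °C, then ONE-Glo is added for 30 min before luminescence reading.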
NPC1 promoter act = NPC1 promoter activation | Huh7 NPC1 promoter luciferase reporter, 24 h | Potency, µM (series often up to 9.22 µM), without a hit: at the top dose activation, hits mostly activators | actives 2.4% (n = 320,000); note: % of control where 0% means no effect; nearly all actives have a fitted effect of over 60% in size
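Luminescence read-out of NPC1 promoter-driven luciferase in stably transfected Huh7 cells; compounds delivered in DMSO and left 24 h at 37C, 5% CO2, qHTS titration format.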
An asterisk follows results filed as active; ? = inconclusive; / = no result shown. Most compounds without a hit are left out; they make up all but 9.3% or so of the library. Calls come from the whole dose curve; as a rule, active = well fitted curve in the direction sought with a large enough effect; inconclusive = small, poorly fitted or top-dose-only effect, or another doubt; inactive = no such curve, though single readings can be large; an effect the other way counts as inactive or inconclusive. Potency is the fitted concentration of half-maximal effect.

SMILES | SMN2 splice up | Rab9 promoter act | FLuc counter | ELG1 genotox | ELG1 repair inh | NPC1 promoter act
COc1ccccc1Nc1nnc(SCC(=O)NC2CCCC2)s1 | / | -5% | -17% | -3% | 3% | -1%
COc1ccc(C(CC(=O)c2ccccc2)S(=O)(=O)c2ccc(C)cc2)cc1 (configuration not stated) | ? | 4µM* | 0.76µM* | ? | ? | 2.2µM*
Cc1ccc(C(=O)N(Cc2cccnc2)Cc2cc3cc(C)ccc3n3nnnc23)cc1 | -10% | -4% | -18% | -3% | 21µM* | 1%
COc1cc(/C=C2\C(=O)NN(c3ccc(C)cc3)C2=O)cc([N+](=O)[O-])c1O | -8% | -4% | 27µM* | 1% | 11% | 0%
O=C(NC1(C(F)(F)F)C(=O)Nc2c1c(=O)[nH]c(=O)n2-c1ccc(F)cc1)c1ccccc1 (configuration not stated) | 0% | / | 3% | / | / | /
NC(=O)c1cnn(-c2cccc(Cl)c2)c1N | / | -1% | 6% | 1% | 14% | -5%
CC(C)(C)c1ccc(OCC(=O)Nc2ccc(-c3nc4cccnc4o3)cc2)cc1 | 20% | / | 0% | / | / | /
CCOC(=O)c1sc(NC(=O)CCN2C(=O)C3CCCCC3C2=O)cc1C (configuration not stated) | / | -1% | 5% | -1% | 17% | -4%
O=C(CN1C(=O)S/C(=C/c2ccccn2)C1=O)N1CCOCC1 | / | 3% | -2% | 4% | ? | 1%
CCOC(=O)c1ccc(Nc2nnc(C)c3ccccc23)cc1 | / | 10% | 17µM* | 3% | -10% | 20%
CCOC(=O)c1cc2c(nc1NC(=S)NCc1ccccc1)CCCC2 | 11µM* | ? | ? | ? | ? | ?
CCc1ccc(C(=O)Nc2ccc3nc(C)ccc3c2)cc1 | / | 2.8µM* | 5.4µM* | ? | ? | 3.5µM*
COc1ccc(OCC(=O)N/N=C(\C)c2cc3ccccc3o2)cc1 | 27% | 15% | 1.5µM* | 16% | ? | 17%
CCOC(=O)c1sc(N)c(C(=O)OC)c1C | / | 30% | 15µM* | 17% | ? | 27%
COc1ccc(S(=O)(=O)N(C)c2ccc(C(=O)Nc3cccnc3)cc2)cc1OC | / | -1% | -3% | -15% | 21µM* | 2%
Cc1ccc(-c2nc3ccccc3s2)cc1NC(=S)NC(=O)c1ccccc1 | -6% | 12% | 9.5µM* | ? | ? | 12%
COCCN1C(=O)/C(=C/c2ccc(N3CCCC3)cc2C)SC1=S | / | 20% | 4.8µM* | 3% | 5% | 0%
CCOC(=O)c1cnc2cc(-c3ccc(Br)cc3)nn2c1C | / | 2.8µM* | ? | ? | ? | ?
CCc1ccc(OCc2ccc(C(=O)NCc3ccccn3)o2)cc1 | 5µM* | ? | ? | ? | ? | ?
CCCOC(=O)c1c(NC(=O)C2c3ccccc3Oc3ccccc32)sc2c1CCC(C)C2 (configuration not stated) | 9% | / | 2% | / | / | /
COc1c(O)cc(O)c2c(=O)cc(-c3ccccc3)oc12 | / | / | / | 12% | 12% | /
COc1cc(OC)c(NC(=O)c2cccc(F)c2)cc1Cl | 9% | 2% | -15% | -4% | 21% | 1%
CC(C)N1CCc2c(sc(NC(=O)c3nc4ccccc4s3)c2C(N)=O)C1 | -9% | -1% | 17µM* | 1% | 1% | 0%
COc1ccc(NC(=O)N2CCN3CCCCC3C2)cc1OC (configuration not stated) | / | / | -4% | / | / | /
COc1ccc(/C=C2\OC(=S)N(C)C2=O)cc1 | -38% | -9% | -20% | 0% | 12% | -3%
Cc1nn(CC(C)C)c(Cl)c1C(=O)N(c1ccc(Cl)cc1F)S(C)(=O)=O | / | -1% | 0% | -6% | -10% | -2%
COc1cc(/C=N/NC(=O)c2ccc(-n3cccc3)cc2)ccc1O | 29% | -7% | 21µM* | 0% | ? | -6%
Clc1ccc(-c2cn3ccccc3n2)cc1 | / | 0.45µM* | 0.67µM* | ? | ? | 0.71µM*

Compound activity as filed in PubChem.
